# The list is not random: actives were taken first. Their share in the collection is about 19%.
# DT40 TDP1 no CPT: qHTS for Inhibitors of human tyrosyl-DNA phosphodiesterase 1 (TDP1): qHTS in cells in absence of CPT; DT40 Tdp1-/- hTDP1 cells, no CPT, ATP luminescence, 48 h; Potency, µM (top dose mostly 46.2 µM), without a hit: top-dose activity change, negative = growth inhibition, hits mostly inhibitors; 15% of 420,000 active; note: nearly all actives have a fitted effect of over 55% in size
#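 Stably hTDP1-transfected Tdp1-null chicken DT40 cells were treated with library compounds minus camptothecin and grown for at least 48 hr at 37 °C, after which cellular ATP was quantified by luminescence.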
# DT40 TDP1 CPT: DT40-hTDP1 cell growth loss with CPT; AID 686979; 12% of 420,000 active; chicken DT40 Tdp1-/-;hTDP1 cells + 20 nM CPT, ATP luminescence, 48 h; Potency, µM (doses to about 46.2 µM), for inactives: top-dose activity change, negative = growth inhibition, actives largely listed as inhibitors; note: nearly all actives have a fitted effect of over 55% in size
#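 Cell growth measured by CellTiter-Glo luminescence after a minimum 48 h, 37 C compound exposure with 20 nM CPT in Tdp1-knockout DT40 cells stably expressing hTDP1, seeded 400/well; qHTS titration format.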
# RORgamma inh: inhibitors of mouse ROR gamma transcriptional activity | P51450 | Drosophila S2 Gal4-RORgamma UAS-luciferase reporter, 20 h | Potency, µM (highest dose often 53.6 µM), for the others: at the top dose activity change, negative = inhibition, hits mostly inhibitors | 5.4% of 310,000 active | AID 2551; note: nearly all actives have a fitted effect of over 60% in size
#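 Read-out: Photinus luciferase luminescence; inhibitors lower reporter signal. Insect Schneider cells with Gal4-ROR gamma fusion under metallothionein promoter, UAS reporter; 700 uM final copper sulfate induction, 20 hr, ambient temperature.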
# VP16 counter: Gal4-VP16 reporter inhibition counter-screen; AID 2546; 3.5% of 310,000 active; Potency, µM (titrated, usually from 53.6 µM), for the others: at the highest dose activity, negative = inhibition, usual class: inhibitors; Drosophila S2 Gal4-VP16 UAS-luciferase, luminescence, 20 h;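 note: Gal4-VP16 expression switched on by copper sulfate through the metallothionein promoter; nearly all actives have a fitted effect of over 50% in size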
# TDP1 block: blocks human tyrosyl-DNA phosphodiesterase 1; AID 485290; Potency, µM (highest dose often 130 µM), without a hit: at the top dose activity change, negative = inhibition, hits mostly inhibitors; 0.28% of 350,000 active; Q9NUW8; recombinant TDP1, AlphaScreen DNA substrate cleavage; note: nearly all actives have a fitted effect of over 40% in size
# Target sequence (Q9NUW8 whole entry, looked up): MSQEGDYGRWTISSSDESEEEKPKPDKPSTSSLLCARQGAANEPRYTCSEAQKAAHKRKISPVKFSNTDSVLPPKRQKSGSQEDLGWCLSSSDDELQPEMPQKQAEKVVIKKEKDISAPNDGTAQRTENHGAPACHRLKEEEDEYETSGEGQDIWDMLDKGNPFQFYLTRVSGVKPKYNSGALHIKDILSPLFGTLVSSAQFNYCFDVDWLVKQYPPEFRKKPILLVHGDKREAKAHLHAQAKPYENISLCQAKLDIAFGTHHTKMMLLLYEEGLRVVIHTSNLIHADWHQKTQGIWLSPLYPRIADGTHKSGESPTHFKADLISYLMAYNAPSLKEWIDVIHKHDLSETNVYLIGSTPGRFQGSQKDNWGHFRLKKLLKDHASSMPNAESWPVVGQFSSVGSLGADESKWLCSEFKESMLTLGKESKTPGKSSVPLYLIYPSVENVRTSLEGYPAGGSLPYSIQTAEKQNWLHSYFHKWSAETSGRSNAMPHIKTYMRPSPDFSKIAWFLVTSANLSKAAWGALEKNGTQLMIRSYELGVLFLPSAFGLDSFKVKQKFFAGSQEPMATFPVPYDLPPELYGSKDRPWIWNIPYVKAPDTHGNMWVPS
#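 E. coli-derived human Tdp1, 1 nM final. Cpd preinc 15 min RT; substrate 15 nM final, 5 min RT; AS bead mix 10 ug/ml final, 10 min RT. Signal loss = tyrosine-FITC cleavage. No-enzyme wells = max signal.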
# Numbers without * were called inactive; ? = inconclusive; / = not tested or not shown; [ ] = remark or other dose. Calls come from the whole dose curve; as a rule, active = well fitted curve in the direction sought with a large enough effect; inconclusive = small, poorly fitted or top-dose-only effect, or another doubt; inactive = no such curve, though single readings can be large; an effect the other way counts as inactive or inconclusive. % is set by controls: 0 for no effect and ±100 for the full control effect; potency is the fitted concentration of half-maximal effect.
SMILES,DT40 TDP1 no CPT,DT40 TDP1 CPT,RORgamma inh,VP16 counter,TDP1 block
CC(C)(C)c1ccc(-c2nnc(SCC(=O)NCC3CCCO3)n2N)cc1 (stereo not given),6.8%,4.1%,/,/,1.3%
C/C(=N\NC(=O)c1ccc(O)cc1)c1cccc(NC(=O)c2ccccc2C)c1,23.1µM*,?,-19.6%,-2.7%,3.5%
Cn1cc([N+](=O)[O-])c(C(=O)N(Cc2ccccc2)Cc2ccccc2)n1,25.9µM*,?,2.4%,-0.9%,5.8%
COC(=O)c1sccc1NC(=O)c1c(C)noc1C,-2.6%,-6.7%,41.8%,-0.6%,-4.1%
CC(C)(C)CC(C)(C)c1ccc(OCC(=O)Nc2ccc(S(=O)(=O)Nc3ncccn3)cc2)cc1,-12.3%,-25.4%,/,/,4.8%[12.3 µM]
CC(=O)c1ccc(S(=O)(=O)N2CCN(c3nc(-c4cccnc4)nc4ccccc34)CC2)cc1,?,20.6µM*,/,/,0.4%
Cc1ccc(-c2cc(NC(=O)CCl)n(-c3ccccc3)n2)cc1,7.31µM*,-90.5%,6.31µM*,5.01µM*,3.2%
Nc1ccc2c(c1)OC1(CCCCC1)O2,16.4µM*,?,-34.2%,-2.9%[10 µM],5.3%
C/C(=N\NC(=O)COc1ccc(C)cc1C(C)C)c1cc2ccccc2o1,?,15.5%,-6.2%,-1.8%,5.4%
CCOC(=O)c1ccc(NC(=O)Nc2ccc3snnc3c2)cc1,2.91µM*,?,/,/,7.6%
Clc1ccc(-c2c[n+]3c(n2-c2ccccc2)SCC3)cc1,?,?,7.9%,-13.4%,3.6%
COc1ccc(NS(=O)(=O)c2ccc(O)c(C(=O)OCC(=O)NC(C)C3CC4CCC3C4)c2)cc1 (stereo not given),6.5%,8.0%,?,-3.7%,/
COC(=O)COc1ccc(C2C(C(=O)OC)=C(C)NC3=C2C(=O)c2ccccc23)cc1OC (stereo not given),0.1%,8.2%,/,/,/
CN(C(=O)CSc1nncn1-c1ccccc1)c1ccccc1,-1.5%,0.1%,9.2%,-4.2%,10.3%
CCOC(=O)c1c(-c2cccc([N+](=O)[O-])c2)csc1NC(=O)CCCOc1ccccc1OC,?,?,33.0%,0.0%,1.7%
Cc1ccc2nc(NC(=O)c3cccs3)sc2c1,-7.9%,-23.4%,?,-29.8%,2.1%
O=C(COc1ccc(Cl)cc1Cl)Nc1ccc(S(=O)(=O)NC2=NCCCCC2)cc1,-20.9%,?,?,-22.1%,2.7%
O=C(Nc1ccccc1Oc1ccccc1)c1cc([N+](=O)[O-])ccc1Cl,?,16.4µM*,?,4.7%,3.0%
COC(=O)[C@H](Cc1ccccc1)NC(=O)O[C@@H]1C(=O)c2cc(Br)ccc2O[C@H]1c1ccc2c(c1)OCO2,/,/,-4.4%,5.0%,6.9%
Cn1c(SCc2cccc(F)c2)nc2c([nH]c3ccccc32)c1=O,?,7.31µM*,/,/,1.1%
COc1ccc(NC(=O)c2cccs2)cc1NC(=O)c1ccco1,?,?,17.9%,-0.2%,3.1%
Cc1n[nH]c(C)c1S(=O)(=O)N(CC(=O)Nc1ccc(C(F)(F)F)cc1)c1ccc(C(C)C)cc1,?,14.6µM*,/,/,-2.3%
COc1nc(Nc2cccc(C)c2)nc(N2CCCCC2)n1,16.4µM*,18.4µM*,-33.8%,-10.0%,3.1%
CC(C)(CO)NCC#Cc1ccccc1,10.4%,9.6%,5.8%,-6.7%,5.1%
CC(=O)Nc1cccc(NC(=O)c2cc3ccccc3o2)c1,20.6µM*,16.4µM*,?,-6.2%,0.0%
SMILES,DT40 TDP1 no CPT,DT40 TDP1 CPT,RORgamma inh,VP16 counter,TDP1 block
CCOc1ccc(C(=O)C(C)OC(=O)C2CCN(c3ccc(C(F)(F)F)cn3)CC2)cc1 (stereo not given),23.1µM*,16.4µM*,/,/,-12.2%[0.505 µM]
CCOc1ccc(Nc2nc(N)nc(CSC(=S)N3CCOCC3)n2)cc1,20.6µM*,?,40.3%,-1.2%,6.8%
COCCNC(=O)CN1C(=O)COc2ccc(S(=O)(=O)N3CCCC3)cc21,0.3%,-5.6%,/,/,5.8%
CC(=O)C1C(=O)CC(c2ccc(Cl)cc2)CC1=O (stereo not given),-13.5%,-6.8%,-4.1%,-1.3%,1.4%
Cc1ccc(C(=O)Nc2nc3ccc(S(C)(=O)=O)cc3s2)s1,?,-20.1%,3.16µM*,?,2.1%
CCOC(=O)Oc1c(OC)cc(C(=O)O[C@@H]2C[C@@H]3CN4CCc5c([nH]c6cc(OC)ccc56)[C@H]4C[C@@H]3[C@H](C(=O)OC)[C@H]2OC)cc1OC,13µM*,23.1µM*,/,/,/
O=C(COc1ccccc1C(=O)OCC(=O)N1CCOCC1)Nc1ccc(Br)cc1,14.1µM*,15.8µM*,/,/,/
CC(=O)C1=CCC(c2ccccc2)N(S(C)(=O)=O)C1 (stereo not given),10.2%,-1.7%,/,/,/
CC1CCN(S(=O)(=O)c2ccc(C(=O)Nc3nnc(C4=COCCO4)o3)cc2)CC1,?,23.1µM*,1.12µM*,1µM*,4.4%
N#Cc1ccc(CN2CCC3(CC2)CCN(S(=O)(=O)c2ccccc2)CC3)cc1,16.4µM*,?,-12.0%,-24.7%,/
COCCCn1c(SCC(=O)Nc2ccc(F)cc2)nc2c(sc3ccccc32)c1=O,5.8µM*,14.6µM*,/,/,4.4%
CCC1CCCCN1C(=O)CCCOc1ccccc1 (stereo not given),?,23.1µM*,?,3.4%,-1.0%
O=C(c1csnn1)N1CCC2(CC1)CN(c1cccc(-c3ccccc3)c1)C2,20.6µM*,23.1µM*,39.1%,4.7%,/
CCOCC(=O)Nc1nc2ccc(OCC)cc2s1,?,?,?,?,-10.9%
CC1CCN(S(=O)(=O)c2cc3c4c(c2)CCN4C(=O)CC3)CC1,-14.0%,22.9%,/,/,/
CCOC(=O)C1(Cc2ccc(OC)cc2)CCN(C(=O)c2cc(C)nn2C)CC1,18.4µM*,23.1µM*,41.9%,?,2.0%
O=C(NC(=S)Nc1nc(-c2ccc(Cl)cc2)cs1)c1cccs1,?,?,0.794µM*,4.3%,4.9%
S=C(Nc1ccccc1Cl)N(Cc1ccccc1)Cc1ccccn1,?,?,24.4%,-4.8%[10 µM],5.3%
COc1cccc(/C=N/Nc2snc(SC)c2C#N)c1O,2.59µM*,2.91µM*,?,?,3.8%
CC(/C=N/n1c(-c2ccccn2)n[nH]c1=S)=C\c1ccccc1,?,-25.6%,3.55µM*,-9.0%,12.3%
Cc1ccc(-c2ccc(SCC(=O)NC3CCCCC3)nn2)cc1,?,-22.7%,-30.5%,5.3%,1.4%
O=C(CCc1ccccc1)Nc1cc(C(F)(F)F)ccc1Cl,-7.7%,9.2%,?,3.3%,-3.9%
O=C(Nc1nnc(-c2ccc(Cl)cc2)o1)Nc1ccccc1Cl,?,?,-4.9%,-3.9%,1.0%
COc1ccc(Cn2c(=O)c3cccnc3n(CC(=O)Nc3ccc(C)c(F)c3)c2=O)cc1,?,-16.9%,/,/,-1.0%

# Screening results: PubChem BioAssay, National Center for Advancing Translational Sciences (NCATS)
